Screen size: about 2,400 compounds; about 180 (7.5%) were called active. This is one part of a sample in which actives are shown more often than they occur. Values without a mark were called inactive.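 How the source made its calls: active means readout below zero, meaning a drop past 3 SD under the dofetilide-free negative control mean; inactive means the rest.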

Potassium voltage-gated channel subfamily KQT member 2 (Rattus norvegicus), sequence (O88943 whole entry, looked up): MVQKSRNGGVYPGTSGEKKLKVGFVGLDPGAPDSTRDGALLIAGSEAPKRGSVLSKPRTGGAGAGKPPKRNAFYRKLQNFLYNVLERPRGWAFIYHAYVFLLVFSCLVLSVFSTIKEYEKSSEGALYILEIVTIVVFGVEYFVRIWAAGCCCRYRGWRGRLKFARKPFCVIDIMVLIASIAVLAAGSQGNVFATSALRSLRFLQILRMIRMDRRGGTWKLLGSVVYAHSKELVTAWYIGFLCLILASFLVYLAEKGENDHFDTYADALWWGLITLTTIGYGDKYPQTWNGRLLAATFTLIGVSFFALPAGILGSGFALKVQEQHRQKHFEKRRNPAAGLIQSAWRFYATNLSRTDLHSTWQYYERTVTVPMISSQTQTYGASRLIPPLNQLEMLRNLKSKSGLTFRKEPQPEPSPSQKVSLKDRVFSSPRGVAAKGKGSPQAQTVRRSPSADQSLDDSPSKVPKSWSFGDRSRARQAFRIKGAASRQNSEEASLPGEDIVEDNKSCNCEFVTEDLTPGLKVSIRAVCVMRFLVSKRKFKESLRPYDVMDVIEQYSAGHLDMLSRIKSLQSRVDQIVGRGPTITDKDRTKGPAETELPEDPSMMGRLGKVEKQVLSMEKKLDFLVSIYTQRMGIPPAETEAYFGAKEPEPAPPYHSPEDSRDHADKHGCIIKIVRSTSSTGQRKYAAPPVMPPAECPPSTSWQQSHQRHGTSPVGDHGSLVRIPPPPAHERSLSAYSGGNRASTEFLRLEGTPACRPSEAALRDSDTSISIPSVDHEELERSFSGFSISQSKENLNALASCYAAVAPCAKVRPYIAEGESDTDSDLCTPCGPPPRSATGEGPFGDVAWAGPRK

This assay concerns the target Potassium voltage-gated channel subfamily KQT member 2 (Rattus norvegicus) (UniProt O88943). The assay can be described thus: KCNQ2 blockade in CHO cells – cell-based, FluxOR thallium flux, counter-screen for hERG block protector project, confirmation (AID 1946). To be noted: FluxOR thallium flux fluorescence, at 10 µM, active compounds read low, zero marks the 3-SD hit cutoff. On the technique in general: A counterscreen serves to expose hits that act by an unwanted route or on another target.
Take `O=c1cc(-c2ccccc2)nc2c(-c3ccccc3)c(C(F)(F)F)[nH]n12`: the activity change vs negative control was 81.1%.
For `CCN(CC)C(=S)NC(=O)c1ccc(Cl)cc1Cl`, the activity change vs negative control was 32%.
As for `Cc1cccc(NC(=S)NC(=O)c2ccc(Br)o2)c1`, the activity change vs negative control was 69.7%.
The figure for `CC(NC(=O)c1ccc(Br)cc1)c1ccc2c(c1)CCCC2` (centres undefined) is 62.8%; for `O=C(CSc1nnc(-c2ccncc2)o1)c1cccc([N+](=O)[O-])c1` it is -7.8% (active).
The figure for `O=C(NC(=S)N1CCc2ccccc21)c1ccccc1Cl` is 93%.
`Cn1ncc2c(NNC(=O)c3ccc(O)cc3)ncnc21`: the activity change vs negative control is -3.1% (active).
For `S=c1nc(-c2ccccc2)[nH]n1-c1ccccc1`, the activity change vs negative control was 73.2%.
Consider `C=CCN(CC=C)C(=S)NC(=O)c1ccc([N+](=O)[O-])cc1`, for which the activity change vs negative control is 72.2%.
To `O=C(NC(=S)Nc1ccccc1N1CCCCC1)c1cccs1` belongs 0% (active); to `CC(=O)c1cccc(NC(=O)NCc2cccs2)c1`, 8.1%.
For the compound `Cc1cc([N+](=O)[O-])ccc1-c1ccc(C2Nc3ccccc3C(=O)N2O)o1` (centres undefined), the activity change vs negative control is 24.1%.
For the compound `COc1ccccc1NC(=S)NC(=O)c1ccc(-c2ccc(Cl)cc2)o1`, the activity change vs negative control is 16.7%.
To `C=CCOc1ccccc1/C=c1\sc2nc(=O)c(C)nn2c1=O` belongs 6.3%; to `Cc1cc(C)n(-c2nc(NCCCN(C)C)c3c4c(sc3n2)CCCC4)n1`, -1.4% (active); to `CCCOc1ccc(C2NC(=S)NC(c3ccccc3)=C2C(=O)Nc2ccc(C)cc2)cc1OC` (centres undefined), 15.3%.
Turning to `Cc1ccc2[nH]c(=O)c(C(c3nnnn3C3CCCC3)N3CCCc4ccccc43)cc2c1` (centres undefined), the activity change vs negative control was 27.9%.
Take `O=C(N/N=C/c1ccc2cccc(OCc3ccccc3)c2n1)c1ccc(Br)cc1`: the activity change vs negative control is 12%.
For the compound `CCOc1ccccc1NC(=S)NC(=O)c1ccco1`, the activity change vs negative control is 21.9%.
With `N#Cc1c(NC(=O)c2cc(-n3cnnc3)ccc2Cl)sc2c1CCCC2`, the activity change vs negative control is 13%.
As for `O=C(NC(=S)N1CCN(Cc2ccc3c(c2)OCO3)CC1)c1cccc(Br)c1`, the activity change vs negative control was 61%.
Regarding `O=C(NC(=S)Nc1ccccn1)c1cc(-c2ccccc2)nc2ccccc12`, the activity change vs negative control is 19.4%.
As for `CN(C(=O)CSc1ncnc2sc(-c3ccccc3)cc12)C1CCS(=O)(=O)C1` (centres undefined), the activity change vs negative control was 94.7%.
For the compound `C=CCNC(=S)Nc1nc2c(cc1C(=O)OCC)CCCC2`, the activity change vs negative control is 15.6%.
As for `C/C(O)=C/c1nc2ccccc2[nH]c1=O`, the activity change vs negative control was -2% (active).
In the case of `Cc1ccc(/C=C/C(=O)c2ccccc(=O)c2O)c(C)c1`, the activity change vs negative control was 63.1%.
In the case of `O=C1CCN(S(=O)(=O)c2ccc(Cl)cc2)CCN1`, the activity change vs negative control is -0.2% (active).
Regarding `CCN(CC)C(=S)NC(=O)c1ccc(OC)c(Br)c1`, the activity change vs negative control was 16.8%.
As to `COC(=O)C1=NN(C(=O)c2cccc(Br)c2)C(O)(c2ccc(Cl)cc2)C1` (centres undefined), the activity change vs negative control was 158%.
Turning to `Cc1cc([N+](=O)[O-])c(C)cc1-c1ccc(/C=N/NC(=O)Cn2nnnc2N)o1`, the activity change vs negative control was 19.5%.
As to `Cn1c(O)c(N=Nc2nc(-c3ccccc3)cs2)c2ccccc21`, the activity change vs negative control was 90.8%.
To `O=C(CN1CCCCCCC1)Nc1cccc(Cl)c1Cl` belongs -6.4% (active); to `Cc1ccc(N=Cc2cc(Cl)cc(Cl)c2O)nc1`, 53.9%.
Consider `C=CCn1c(O)c(N=NC(=S)Nc2ccc(OC)c(Cl)c2)c2ccccc21`, for which the activity change vs negative control was 18.3%.
Turning to `Cc1ccc(-c2nc3ccc(Cl)cc3c(=O)n2O)cc1`, the activity change vs negative control is 118%.
In the case of `C=CCn1c(=S)[nH]c2sc3c(c2c1=O)CCCC3`, the activity change vs negative control is 60.7%.
As for `COc1cccc(C(=O)NNC(=O)C(=O)Nc2cccc(Cl)c2C)c1`, the activity change vs negative control is 83.6%.
The figure for `CCCCNC(=S)NC(=O)c1ccc([N+](=O)[O-])cc1` is 46.5%.
Take `CC1CCN(C(=S)NC(=O)c2cccc([N+](=O)[O-])c2)CC1`: the activity change vs negative control was 37.1%.
As to `Cc1ccc(C(=O)Nc2nc(=O)n(C)s2)cc1`, the activity change vs negative control was 15.9%.
As for `Cc1ccc(Cl)cc1NC(=O)COC(=O)c1ccccc1O`, the activity change vs negative control was 6.8%.
To `S=c1[nH]cnc2scc(-c3ccc(Br)cc3)c12` belongs 28.5%.
The figure for `CCc1nnc(NC(=O)COc2ccc([N+](=O)[O-])cc2)s1` is 15.3%; for `CC(CCc1ccccc1)NC(=S)NC(=O)c1ccco1` (centres undefined) it is 43%; for `COc1ccc(S(=O)(=O)N2CCCC(C(=O)Nc3ccc(OC)c(OC)c3)C2)cc1` (centres undefined) it is 5.6%.
In the case of `CCCOc1ccc(OC(=O)c2ccc(Br)o2)cc1`, the activity change vs negative control is 20.9%.
To `CCOC(=O)c1c(NS(=O)(=O)Cc2ccccc2)sc2c1CCCC2` belongs 62%.
For the compound `Cc1ccccc1C(=O)Nc1nc(=S)ss1`, the activity change vs negative control was 82.2%.
The figure for `Cn1cc(CCC(=O)N2CCCC(Nc3ccc(F)cc3)C2)cn1` (centres undefined) is -2% (active); for `Cc1nnc(NC(=O)C2CCCN(S(=O)(=O)c3ccccc3C(F)(F)F)C2)s1` (centres undefined) it is 19.4%; for `O=C(Nc1nnc(-c2ccc3c(c2)CCCC3)o1)C1COc2ccccc2O1` (centres undefined) it is 28%.
As to `COc1cc(C(=O)Nc2ccc(O)cc2C(=O)O)ccc1OC(C)=O`, the activity change vs negative control was 3.8%.
In the case of `CC(=O)Nc1ccccc1C(=O)C(=O)Nc1ccccc1`, the activity change vs negative control is -2% (active).
To `CN(C)S(=O)(=O)c1cccc(C(=O)Nc2cccnc2)c1` belongs 8%.
The figure for `O=C(COc1ccc(Br)cc1Cl)NC(=S)N1CCc2ccccc21` is 9.4%.
The figure for `COc1cc2c(cc1OC)C(C)N(C(=S)NC(=O)c1ccccc1)CC2` (centres undefined) is 18.6%; for `Cc1cc(N2C(=O)C(O)=C(C(=O)c3cccs3)C2c2ccccc2)no1` (centres undefined) it is -1.4% (active); for `CCCn1c(SCC(=O)N2CCN(C(C)=O)CC2)nc2sc3c(c2c1=O)CCC3` it is 51.5%.
Turning to `CCOc1ccc(C(=O)N/N=C/c2cc([N+](=O)[O-])cs2)cc1`, the activity change vs negative control is 5.6%.
As for `O=C(CCN1C(=O)/C(=C\C=C\c2ccccc2)SC1=S)Nc1cccc(C(=O)O)c1`, the activity change vs negative control is 0.8%.
As for `Cc1ccc(NC(=O)CN2C(=O)S/C(=C/c3ccc(-c4cc(C(=O)O)ccc4C)o3)C2=O)cc1C`, the activity change vs negative control is 4.8%.
For `O=c1c2cc(Cl)ccc2nc(-c2ccccc2)n1O`, the activity change vs negative control was 56.6%.
In the case of `CC(=O)c1ccc(S(=O)(=O)NCc2ccc(C(=O)N(C)CC(=O)Nc3cccc(F)c3)cc2)cc1`, the activity change vs negative control was 5.5%.
To `Cc1ccc(NC(=O)CCc2nc3sc4c(c3c(=O)[nH]2)CCCC4)c(Br)c1` belongs -0.3% (active); to `O=C(COC(=O)C1CCC(=O)N1)Nc1ccc(Oc2ccccc2)cc1` (centres undefined), 10.5%; to `C=CCn1c(=S)[nH]c2sc3c(c2c1=O)CCC3`, 64.2%.
`Cc1cccc(C(=O)NC(=S)NNC(=O)COc2c(C)cccc2C)c1`: the activity change vs negative control was -13.3% (active).
The figure for `CCCOc1ccc(C(=O)NNC(=S)NC(=O)c2ccco2)cc1` is -4.6% (active); for `COc1ccc(C(=O)NNC(=O)C(=O)Nc2ccc(C)cc2)cc1` it is 36.9%.
Turning to `Cc1nc(NCCc2ccc(S(N)(=O)=O)cc2)c2c(C)c(C)sc2n1`, the activity change vs negative control is 15.2%.
Turning to `CN(CC(=O)Nc1ccc(Cl)cc1)C(=O)c1cccc(S(=O)(=O)NCc2ccccc2)c1`, the activity change vs negative control is -2.7% (active).
Turning to `COc1cc(OC)cc(C(=O)OCC(=O)N(C)c2ccccc2)c1`, the activity change vs negative control is -0.3% (active).
Consider `O=C(COc1ccc(Cl)cc1Cl)NC(=S)N1CCCc2ccccc21`, for which the activity change vs negative control is 0.8%.
For `CC(C)Cn1c(=S)[nH]c2cc(Cl)ccc21`, the activity change vs negative control is 21%.
For the compound `O=c1oc2ccccc2c(Cl)c1CN1CCCCC1`, the activity change vs negative control was 32.3%.
To `S=c1nn[nH]n1C12CC3CC(CC(C3)C1)C2` belongs 36.2%; to `CCCN(Cc1ccccc1)C(=S)NC(=O)c1ccccc1[N+](=O)[O-]`, 120%.
Turning to `O=c1c2cc(Cl)ccc2nc(-c2ccc(Cl)c(Cl)c2)n1O`, the activity change vs negative control is 150%.
On to `O=C(c1ccc(C(F)(F)F)cc1)C1CCCN(C(=O)CCc2ccncc2)C1` (centres undefined), for which the activity change vs negative control was 4.7%.
To `Cc1ccc(NC(=O)CSc2nnc(C3CC3)n2CC2CCCO2)c(C)c1` (centres undefined) belongs -4.1% (active).
Regarding `Cc1nn(C)c(C(=O)NC(=S)Nc2ccccc2Br)c1Cl`, the activity change vs negative control was 41.3%.
On to `CCOc1ccc2nc(N3C(=O)/C(=C/c4ccc(Cl)cc4)NC3=S)sc2c1`, for which the activity change vs negative control is 6.5%.
To `O=C(CN1C(=O)S/C(=C\c2cccs2)C1=O)Nc1ccc(O)c(C(=O)O)c1` belongs 7.9%; to `CCOc1ccc(/C=C2\CCc3ccccc3C2=O)cc1`, 10.2%; to `CC1CCCCC1NC(=S)NC(=O)c1cccs1` (centres undefined), 49.2%.
Take `C=CCn1c(SCC(=O)NCC2CCCO2)nnc1-c1ccccc1` (centres undefined): the activity change vs negative control is 8.9%.
In the case of `CCOc1cc(N2CCOCC2)c(OCC)cc1NC(=O)Cn1nc(C)c([N+](=O)[O-])c1C`, the activity change vs negative control is 12.9%.
With `O=C(NC(=S)N1CCN(c2ccccc2)CC1)c1ccccc1`, the activity change vs negative control is 33.2%.
As to `Cc1cccc(C(=O)NC(=S)NNC(=O)c2ccc(Cl)cc2)c1`, the activity change vs negative control is -7.1% (active).
As to `O=C(NC(=S)Nc1nc(-c2ccc([N+](=O)[O-])cc2)cs1)c1ccco1`, the activity change vs negative control was 42%.
The figure for `O=c1c2c3c(sc2[nH]c(=S)n1Cc1ccco1)CCC3` is 56.4%.
Regarding `Cc1cc(Cl)ccc1OC(C)C(=O)NCCc1ccc2c(c1)OCCO2` (centres undefined), the activity change vs negative control is -9.4% (active).
With `COc1ccc(C(=O)CC(=O)C(=O)Nc2ccccc2)cc1`, the activity change vs negative control was 32.5%.
Consider `CCOC(=O)Cn1cc(C=O)c2ccccc21`, for which the activity change vs negative control is 8.6%.
The figure for `O=C(COc1ccc2ccccc2c1Br)Nc1cccnc1` is 0.9%; for `Cc1cc(C)n(-c2nc3sc4c(c3c(=O)[nH]2)CCCC4)n1` it is 28%; for `O=C(CCc1ccccc1)NC(=S)Nc1cc(C(F)(F)F)ccc1N1CCOCC1` it is -15.9% (active).
Take `Cc1cccc2nc(-c3cccnc3)c(NCCC(C)C)n12`: the activity change vs negative control was -23.5% (active).
`Cc1ccc(C(C)NC(=O)C2CCCC2)cc1C` (centres undefined): the activity change vs negative control was 66.7%.

The values above are taken from PubChem BioAssay AID1946 (Johns Hopkins Ion Channel Center, 2009).
